NS1 inh: blocks influenza NS1 protein function; Potency, µM (series often up to 46.1 µM), inactives show top-dose activity, positive = more growth; 270,000 compounds, 0.4% hits; AID 2326; calls by dose curve; further: potency means the concentration at half of the fitted maximal effect; actives are rising curves; nearly all actives have a fitted effect of over 50% in size
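Compounds were scored for reversing the slow growth caused by influenza A NS1 in S. cerevisiae, measured by optical density at 600 nm. Assay medium contained 2% galactose at pH 6.0; NS1-free yeast of the same strain were the positive control.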
Pf growth 48h: inhibits P. falciparum growth in the first generation, 48 h; Potency, µM (doses to about 28.7 µM), inactives show at the highest dose activity change, negative = inhibition, most hits filed as inhibitors; 310,000 compounds, 5.9% hits; P. falciparum luciferase growth in erythrocytes, 48 h; further: potency means the concentration at half of the fitted maximal effect; on the % scale 0 is the no-effect control and ±100 the full control effect
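A one-generation exposure of luciferase-tagged malaria parasites in RPMI 1640/Albumax erythrocyte culture, 37 C and 5% CO2. Inhibition is inferred from decreased luminescence after adding detection reagent.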
CHX counter: counter-screen for Shiga toxin inhibitors: cycloheximide protein synthesis inhibition | cell reporter, cycloheximide protein synthesis inhibition counterscreen | max response, % | 300,000 compounds, 12% hits | AID 2314; in the data active means max response mostly above about 13%, no sharp cut-off; inactive means mostly below about 14%; further: read at 38.3 µM for the half of the compounds with a filed dose; 0% is about no effect
Sm TGR block: blocks Schistosoma mansoni thioredoxin glutathione reductase | purified TGR, DTNB reduction, TNB absorbance 405 nm | Potency, µM (top dose mostly 114 µM), for the others: at the top dose activity change, negative = inhibition, most hits filed as inhibitors | 360,000 compounds, 3% hits | AID 485364; further: potency means the concentration at half of the fitted maximal effect; on the % scale 0 is the no-effect control and ±100 the full control effect; nearly all actives have a fitted effect of over 60% in size
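First, TGR (20 nM dispensed) and NADPH were mixed with compound. Second, a 15 min room-temperature incubation followed. Third, further NADPH and then DTNB were added to start the reaction. Finally, TNB absorbance was monitored kinetically.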
Shiga inhibitor: inhibitors of Shiga toxin in Vero cells; Vero cells, Shiga toxin protein synthesis inhibition reporter; 290,000 compounds, 9.2% hits; inhibition, % at 38.7 µM; AID 2315; in the data active means inhibition mostly above about 28%, no sharp cut-off; inactive means mostly below about 43%; further: 0% is about no effect
Pf growth 96h: P. falciparum growth inhibition at 96 hours; P. falciparum luciferase reporter growth, 96 h; Potency, µM (series often up to 28.7 µM), inactives show top-dose activity change, negative = inhibition, hits mostly inhibitors; AID 504834; 320,000 compounds, 6.9% hits; further: potency means the concentration at half of the fitted maximal effect; on the % scale 0 is the no-effect control and ±100 the full control effect
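Delayed-death screen, second-generation endpoint: infected erythrocytes, 2% hematocrit, 0.05% parasitemia final; 96 hours at 37 C, 5% CO2; luciferase detection reagent; luminescence decrease equals reduced growth.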
Active calls of the source: *; i = inactive; ? = inconclusive; nt = not tested or not shown; + = active, no number; ! = repeats disagree. The list is not random: actives were taken first. Their share in the collection is about 21%. Unless noted, the call rests on the fitted dose curve; in most records, active means well fitted curve in the direction sought with a large enough effect; inconclusive means small, poorly fitted or top-dose-only effect, or another doubt; inactive means no such curve, though single readings can be large; an effect the other way counts as inactive or inconclusive.

SMILES | NS1 inh | Pf growth 48h | CHX counter | Sm TGR block | Shiga inhibitor | Pf growth 96h
CC1CCN(S(=O)(=O)c2ccc3[nH]c(=O)cc(C(=O)O)c3c2)CC1 | 0.2% | 0.5% | 1.2 | -1.1% | -11.3 | 2.94µM*
Cc1ccc(C(=O)CSc2cnc3ccccc3n2)cc1C | 9.5% | 294.8% | 63.3* | 11.7% | 70.0* | 305.3%
CC(C)Cn1c(SCC(=O)N2CCc3ccccc3C2)nc2cc(Cl)ccc2c1=O | 11.4% | ? | -3.2 | -9.2% | -2.3 | 4.65µM*
Cc1onc(-c2ccccc2)c1C(=O)NNC(=S)NC(=O)c1ccc2c(c1)OCO2 | -42.8% | 103.3% | 46.5* | 3.8% | 90.5* | 86.6%
COc1ccc(NC(=O)c2cc3cc(C)ccc3[nH]2)cc1 | nt | nt | nt | 6.8% | nt | nt
CN(C)/C=C(\C#N)c1nc2ccccc2[nH]1 | -8.9% | 33.5% | 13.3 | -1.1% | 26.0 | ?
COc1ccccc1Nc1ncnc2ccccc12 | -10.5% | 39.7% | 16.6* | -13.6% | 35.0 | 9.0%
O=C1CCN(Cc2ccccc2)CCN1CCOc1ccccc1 | -25.3% | 75.1% | 41.7* | 1.5% | 76.3* | 85.0%
COC(=O)/C(=N/Nc1ccc(C)cc1)N1CCCc2ccccc21 | -8.9% | ? | -2.4 | -5.9% | -10.4 | 11.7µM*
CCC(=O)N1CCc2cc(S(=O)(=O)NC(C(=O)NCCc3ccc(Cl)cc3)C(C)C)ccc21 (stereo not drawn) | nt | nt | nt | -0.4% | nt | nt
O=C(CCn1c(=O)c2cccn2c2ccccc21)Nc1ccc(F)cc1 | 11.8% | ? | 7.8 | 0.5% | 29.8 | ?
COc1ccc(Cl)cc1NC(=O)CN(C)C(=O)CCc1nc2ccccc2c(=O)[nH]1 | nt | -21.4% | nt | 0.9% | nt | ?
COC(=O)/C(=C\c1ccc(O)cc1)c1nc2ccccc2[nH]1 | nt | 38.3% | 35.3* | -2.9% | 60.3* | 158.1%
NC(=O)CC(c1ccccc1)c1ccco1 (stereo not drawn) | ? | -6.9% | -1.4 | -9.2% | -9.9 | -4.4%
Cc1cc(N/N=C/c2c[nH]c3ccccc23)c2ccccc2n1 | -10.2% | 33.1% | 10.7 | nt | 20.8 | 28.5%
COc1cc2cc(CCOC(=O)c3ccc(C(F)(F)F)cc3)oc(=O)c2cc1OC | nt | ? | nt | ? | nt | -20.4%
CC1CCN(C2=NN3C(=N)/C(=C\c4ccc(OC(=O)c5ccco5)cc4)C(=O)N=C3S2)CC1 | -19.7% | 9.3% | 1.4 | -8.9% | -3.6 | ?
CC(C)(C)NC(=S)NCc1ccncc1 | 4.0% | 2.7% | -0.6 | -2.4% | -3.6 | 17.3%
COc1cc(CCCN2C(=S)NC[C@H]2Cc2ccc(O)cc2)cc(OC)c1OC | 0.8% | 9.9% | 0.8 | -2.5% | -8.0 | -0.9%
CCCCN(C(=O)c1cccs1)C1CCS(=O)(=O)C1 (stereo not drawn) | nt | -5.1% | nt | 9.9% | nt | 7.6%
CCOc1ccc(NC(=O)c2ccco2)cc1S(=O)(=O)N1CCCC1 | nt | ? | nt | -27.7% | nt | ?
O=C1/C(=C\c2cccs2)Sc2ccc3ccccc3c21 | -4.7% | 105.4% | 47.6* | -6.4% | 84.3* | 11.7%
CC(C)(C)CN1CCNC(=O)C1CC(=O)NCCc1ccccc1C(F)(F)F (stereo not drawn) | 3.3% | ? | 0.8 | ? | -9.5 | 184.0%
COc1ccc(NC(=O)C#Cc2ccccc2)cc1OC | -47.8% | ? | 12.5* | -33.5% | 38.6 | 7.9%
C[C@H](NC(=O)OCc1ccccc1)C(=O)NNC(=O)[C@H](C)NC(=O)OCc1ccccc1 | -1.0% | -9.9% | -1.6 | -0.6% | -5.6 | 6.1%
SMILES | NS1 inh | Pf growth 48h | CHX counter | Sm TGR block | Shiga inhibitor | Pf growth 96h
Cc1cccn2c(=O)c(C(=O)N3CCN(c4ccccc4F)CC3)cnc12 | nt | nt | nt | 35.3% | nt | nt
COc1cc(CCCN2C(N)=NC[C@H]2Cc2ccc(O)cc2)cc(OC)c1OC | -5.7% | 8.28µM* | -5.9 | 5.6% | -4.7 | 2.33µM*
CCOC(=O)C(CC(C)C)CP(=O)(O)CNC(=O)OCc1ccccc1 (stereo not drawn) | ? | 0.2% | -4.1 | -33.3% | -6.1 | 7.38µM*
CC(=O)N1CCN(C(=O)c2ccc(NS(=O)(=O)c3ccc4c(c3)OCCO4)cc2)CC1 | nt | -1.6% | nt | -9.2% | nt | -2.0%
CC[N+](CC)(CCNC(=O)C(=O)NCC[N+](CC)(CC)Cc1ccccc1Cl)Cc1ccccc1Cl | nt | ? | nt | nt | nt | 6.01µM*
COc1cccc(NC(=O)CN(C)C(=O)c2cn(-c3ccccc3)nc2-c2cccnc2)c1 | nt | 11.7µM* | nt | 3.6% | nt | ?
Cc1ccccc1OCCNC(=O)/C=C/c1ccc([N+](=O)[O-])cc1 | 0.5% | 19.6% | -0.8 | 0.4% | 11.7 | 35.3%
COCCCNC(=O)Cn1ccc(N)nc1=O | nt | 63.0% | nt | -0.1% | nt | 64.1%
CO/N=C(/C(=O)N[C@@H]1C(=O)N2C(C(=O)O)=C(C[n+]3ccc(N)n3CCO)CS[C@H]12)c1csc(N)n1 | nt | -5.7% | nt | nt | nt | 10.7µM*
O=C(Cc1ccccc1)NC(=S)Nc1ccc(OC(F)F)cc1 | -2.9% | 0.0% | 17.8* | -21.0% | 38.6* | ?
Cc1cc(NC(=O)N2CCC(CN3CCOCC3)CC2)ccc1Br | nt | nt | nt | 2.7% | nt | nt
CC1=NC(=O)C(N=Nc2cccc(C(=O)O)c2)N1c1ccccc1 (stereo not drawn) | -8.9% | 84.2% | 34.9* | 36.6% | 104.5* | nt
Cc1ccc(NC(=O)Cn2cc(S(=O)(=O)NC(C)C)c(S(=O)(=O)NC(C)C)c2)cc1Cl | nt | nt | nt | 1.1% | nt | nt
CNC(=O)C(=O)Nc1nc(C23CC4CC(CC(C4)C2)C3)cs1 | 4.0% | -13.7% | 15.7* | 20.4% | 7.9 | ?
c1ccc(-n2ncc3c(NC4CCCC4)ncnc32)cc1 | nt | nt | nt | 7.1% | nt | nt
Cc1ccc(C2CC(=O)N3CN(c4ccc(Br)cc4)CSC3=C2C#N)o1 (stereo not drawn) | ? | nt | 5.4 | 28.2µM* | 24.1 | 4.65µM*
O=C(Nc1cccc2ccccc12)N1CCN(c2ccc(F)cc2)CC1 | 3.2% | 12.8% | 7.1 | 1.2% | -11.3 | 1.47µM*
Cc1ccc(S(=O)(=O)N(C(=O)c2ccncc2)c2ccc(OC(=O)c3ccncc3)c3ccccc23)cc1 | -21.3% | 10.4µM* | -2.7 | 20µM* | -15.1 | 9.28µM*
Cn1ccnc1SCCNC(=O)CCc1nnc(CCCCc2ccccc2)o1 | -4.9% | -22.8% | 12.3 | 0.0% | 22.8* | ?
COC(=O)CCC(=O)c1oc2ccc(Br)cc2c1N | -12.0% | i | 41.5* | -5.9% | + | 3.9%
Cc1cccc(Nc2nc(-c3ccc4c(c3)OCCO4)cs2)c1 | 10.2% | nt | 43.6* | -7.8% | 120.3* | -87.1%
O=C(CN1C(=O)C2CCCCN2c2ccc(C(=O)N3CCCC3)cc21)NCc1cccc(Cl)c1 (stereo not drawn) | nt | nt | nt | -6.5% | nt | nt
CCOC(=O)N1CCN(C(=O)c2cn(CC)c3ccc(S(=O)(=O)N4CCOCC4)cc3c2=O)CC1 | 1.0% | 13.4% | -2.9 | 10.2% | -9.9 | 4.65µM*
COc1ccc(CCNC(=O)Cn2c(-c3ccc(F)cc3)cc(C(C)=O)c2C)cc1OC | nt | nt | nt | 5.8% | nt | nt

Bioassay records (PubChem)
